In PubChem BioAssay AID743171 (National Center for Advancing Translational Sciences (NCATS), 2013) one finds Potency data, which are given here for 40 compounds.

Molecules are shown by their SMILES. “And” between values parts separate entries of the source, which are not always exact repeats. Equal entries are not always repeated. Results filed as inconclusive are left out. The source made the active and inactive calls. Calls come from the whole dose curve; as a rule, active = well fitted inhibition curve with a large enough effect; inconclusive = small, poorly fitted or top-dose-only effect; inactive = flat fitted curve, though single readings scatter.

For the assay, the target named is 15-hydroxyprostaglandin dehydrogenase [NAD(+)] (Homo sapiens) (UniProt P15428). Description: Extended Characterization of HPGD Inhibitors: Activity in Primary Assay (HPGD). Particulars: recombinant HPGD, NADH fluorescence, PGE2 substrate; series mostly up to 57.1 µM. The text has this: The central role of HPGD is to inactivate prostaglandins such as prostaglandin E2 (PGE2) or prostaglandin D2 (PGD2). These prostaglandins are involved in a number of processes, including inflammation, differentiation, and cellular signaling, which makes HPGD an important target for pharmacological intervention. Inhibition of 15-PGDH (HPGD) activity was screened by utilizing prostaglandin as an electron donor and NAD+ as an electron acceptor/cofactor. An increase in the fluorescence intensity due to conversion of NAD+ to NADH was used to measure the enzyme activity. All compounds were screened using a qHTS approach, where compounds are assayed using at least seven concentrations to generate concentration-response curves for every compound. Briefly, qHTS uses an inter-plate dilution method where the first plate contains the highest concentration of a set of compounds in DMSO, while subsequent plates contain the same compounds in the same well locations, but at successive lower concentrations. NIH Chemical Genomics Center [NCGC] NIH Molecular Libraries Probe Centers Network [MLPCN] MLPCN Grant: MH084681 Assay Submitter (PI): Structural Genomics Consortium
15-hydroxyprostaglandin dehydrogenase [NAD(+)] (Homo sapiens), sequence (P15428 whole entry, looked up): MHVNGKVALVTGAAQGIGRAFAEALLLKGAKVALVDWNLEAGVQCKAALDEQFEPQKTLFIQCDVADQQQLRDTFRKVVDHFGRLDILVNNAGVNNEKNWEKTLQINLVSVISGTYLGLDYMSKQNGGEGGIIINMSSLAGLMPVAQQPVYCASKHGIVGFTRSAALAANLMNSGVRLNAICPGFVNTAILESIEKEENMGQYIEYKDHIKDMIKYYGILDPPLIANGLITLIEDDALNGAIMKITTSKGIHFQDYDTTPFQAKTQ
Three uL of enzyme (20 nM final concentration) were dispensed to 1536-well Greiner black solid bottom plates. Compounds (23 nL) were transferred via Kalypsys PinTool. The plates were incubated for 15 min at room temperature, and then 1 uL of substrate/cofactor solution (Substrate/cofactor solution: 1 mM NAD+ and 30 uM prostaglandin (Sigma, prostaglandin E2, #P5640)) were added to start the reaction. The plates were immediately transferred to and read 4 times every 30 seconds on a ViewLux High-throughput CCD imager (Perkin-Elmer) using 340 nm excitation and 450 nm emission fluorescence protocol. The fluorescence intensity difference between the last and the first time points, normalized against controls, was used to compute reaction progress.
Consider `O=C(c1ccc2c(c1)ncn2-c1ccccc1)N1CCCCC1`, for which the Potency is 21.5 nM (active).

Take `c1ccc(-n2ccc(-c3nnc4n3CCCCC4)c2)cc1`: the Potency is 607 nM (active).

For the compound `CCCCn1cnc2cc(C(=O)N3CCCCC3)ccc21`, the Potency is 68.1 nM (active).

In the case of `c1ccc(-n2cc(-c3nnc4n3CCCCC4)cn2)cc1`, the Potency is 3830 nM (active).

Turning to `CCCCNC(=O)c1ccc2c(c1)ncn2-c1cccc(C)c1`, the Potency is 1360 nM (active).

As for `Cc1cc(-c2nnc3n2CCCCC3)c(C)n1-c1ccc(Br)cc1`, the Potency is 48.2 nM (active).

In the case of `COc1cccc(-n2cnc3cc(C(=O)N4CCCCC4)ccc32)c1`, the Potency is 19.2 nM (active).

`Brc1cnc2nc(SCc3ccccn3)[nH]c2c1`: the Potency is 3410 nM (active).

Take `Clc1cccc(CSc2nc3ncc(Br)cc3[nH]2)c1`: the Potency is 242 nM (active).

Take `FC(F)(F)c1ccc(-c2nc(-c3nnc4n3CCCCC4)c(C(F)(F)F)o2)cc1`: the Potency entry is “inactive”.

For the compound `Fc1cccc(CSc2nc3ncc(Br)cc3[nH]2)c1`, the Potency was 341 nM (active).

Consider `Cc1cccc(-n2cnc3cc(C(=O)N4CCOCC4)ccc32)c1`, for which the Potency was 3040 nM (active).

With `CC(C)c1cccc(-n2cnc3cc(C(=O)N4CCCCC4)ccc32)c1`, the Potency was 68.1 nM (active).

In the case of `CCOC(=O)c1ccc(-n2cnc3cc(C(=O)N4CCCCC4)ccc32)cc1`, the Potency was 13.6 nM (active).

Regarding `N#Cc1ccccc1CCc1nc2ncc(Br)cc2[nH]1`, the Potency is 19200 nM (active).

As to `CCOC(=O)c1ccc(-n2c(C)cc(-c3nnc4n3CCCCC4)c2C)cc1`, the Potency was 38.3 nM (active).

Regarding `Cc1cc(-c2nnc3n2CCCCC3)c(C)n1-c1cccc2ccccc12`, the Potency was 54.1 nM (active) and 108 nM (active).

Take `Clc1ccccc1CSc1nc2ncc(Br)cc2[nH]1`: the Potency is 54.1 nM (active).

`Cc1cccc(-n2cnc3cc(C(=O)N4CCC(C#N)CC4)ccc32)c1`: the Potency was 19200 nM (active).

On to `CC(C)(C)c1ccc(CSc2nc3ncc(Br)cc3[nH]2)cc1`, for which the Potency result was “inactive”.

For `O=[N+]([O-])c1cccc(CSc2nc3ncc(Br)cc3[nH]2)c1`, the Potency was 68.1 nM (active).

Take `O=C(c1ccc2c(c1)ncn2-c1ccc(C(F)(F)F)cc1)N1CCCCC1`: the Potency was 85.7 nM (active).

As for `Cc1cc(-c2nnc3n2CCCCC3)c(C)n1-c1ccc(F)cc1`, the Potency was 121 nM (active).

On to `Cc1cc(-c2nnc3n2CCCCC3)c(C)n1-c1cccc(Cl)c1`, for which the Potency is 34.1 nM (active).

With `c1ccc(-n2cc(-c3nnc4n3CCCCC4)c3ccccc32)cc1`, the Potency is 681 nM (active).

Take `Cc1cc(-c2nnc3n2CCCCCC3)c(C)n1-c1ccccc1`: the Potency is 242 nM (active).

Regarding `Cc1cc(-c2nnc3n2CCCCCCC3)c(C)n1-c1ccccc1`, the Potency was 383 nM (active).

Consider `Cc1cc(-c2nnc3n2CCCCC3)c(C)n1-c1ccc([N+](=O)[O-])cc1`, for which the Potency is 108 nM (active).

For `CC(C)(C)n1cnc2cc(C(=O)N3CCCCC3)ccc21`, the Potency was 34.1 nM (active).

`Cc1cc(-c2nnc3n2CCC3)c(C)n1-c1ccccc1`: the Potency is 3040 nM (active).

Take `Brc1cnc2nc(SCc3cccnc3)[nH]c2c1`: the Potency was 1360 nM (active).

For the compound `Cc1ccccc1CSc1nc2ncc(Br)cc2[nH]1`, the Potency was 76.4 nM (active).

Consider `Cc1cc(-c2nnc3n2CCCCC3)c(C)n1-c1cccc(C#N)c1`, for which the Potency was 76.4 nM (active).

With `Cc1cc(-c2nnc3n2CCCCC3)c(C)n1-c1ccncc1`, the Potency was 383 nM (active).

Turning to `CC(C)(C)c1cccc(-n2cnc3cc(C(=O)N4CCCCC4)ccc32)c1`, the Potency is 171 nM (active).

`Cc1cccc(-n2cnc3cc(C(=O)N4CCCC4)ccc32)c1`: the Potency is 383 nM (active).

Take `Cc1cc(-c2nnc3n2CCCCC3)c(C)n1-c1ccccc1`: the Potency is 121 nM (active) and 54.1 nM (active) and 68.1 nM (active).

For `O=C(c1ccc2c(c1)ncn2-c1ccc(Cl)cc1)N1CCCCC1`, the Potency was 21.5 nM (active).

For `O=[N+]([O-])c1ccccc1CSc1nc2ncc(Br)cc2[nH]1`, the Potency was 96.1 nM (active).

For `Cc1cccc(-n2cnc3cc(C(=O)NC4CCCCC4)ccc32)c1`, the Potency is 3040 nM (active).
